# Screening results from PubChem.
# Rce1 inh – yeast Ras-converting enzyme inhibition; calls only; 290,000 tested, 0.27% active; AID 2563; yeast membranes, quenched prenylated peptide cleavage fluorescence;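 active = fall in fluorescence gain of 50% or more versus controls, with final raw signal at or below 3038400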
# Target sequence (Q03530 whole entry, looked up): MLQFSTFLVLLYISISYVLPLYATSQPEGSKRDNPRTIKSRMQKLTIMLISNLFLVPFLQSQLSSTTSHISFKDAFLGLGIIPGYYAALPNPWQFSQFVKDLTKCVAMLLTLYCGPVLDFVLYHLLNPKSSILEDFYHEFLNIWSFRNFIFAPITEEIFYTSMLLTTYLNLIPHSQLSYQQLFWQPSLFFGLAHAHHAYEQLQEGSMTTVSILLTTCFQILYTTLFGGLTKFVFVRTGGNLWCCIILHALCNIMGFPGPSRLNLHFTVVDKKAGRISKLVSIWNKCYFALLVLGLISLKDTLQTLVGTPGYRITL
# tim23-1 inh – tim23-1 yeast growth inhibition. S. cerevisiae tim23-1 growth, BacTiter-Glo luminescence, 24 h. inhibition, % at 20 µM. 330,000 tested, 1.3% active. AID 463212;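 active = growth inhibition of the mutant yeast at or above 50%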;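 note: temperature-sensitive mutant grown at 25 °C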
# PfHsp90 yeast 2 – inhibits growth of yeast expressing Plasmodium falciparum Hsp90 | S. cerevisiae expressing PfHsp90, BacTiter-Glo ATP, 48 h; yeast lacking PDR1 and PDR3 efflux regulators | inhibition, % at 9.4 µM | 310,000 tested, 0.32% active | AID 504621;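 active = every replicate shows inhibition above about 80%, whatever the replicate mean, limit read from the data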
# TIM10 inh – inhibits growth of TIM10 yeast strain; S. cerevisiae TIM10 strain growth, BacTiter-Glo luminescence, 24 h; inhibition, % at 10 µM; 330,000 tested, 1.4% active; AID 463195;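 active = inhibition of 40% or more at the single tested concentration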;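 note: wild-type TIM10 isogenic control strain grown at permissive 25 °C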
# tim10-1 inh – tim10-1 yeast growth inhibition. S. cerevisiae tim10-1 ts strain growth, BacTiter-Glo, 24 h. inhibition, % at 20 µM. 330,000 tested, 2.2% active. AID 463190;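 active = inhibition of at least 40%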;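 note: mutant grown at 25 °C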
# tim10-1 confirm – confirmation of tim10-1 mutant yeast growth inhibitors. inhibition, % at 20 µM. 7,400 tested, 56% active. shares compounds with tim10-1 inh. S. cerevisiae tim10-1 ts strain growth, BacTiter-Glo, 24 h;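 active = inhibition of yeast growth at or above a set limit in either of two repeat tests at 20 µM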;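 note: tim10-1 mutant grown at permissive 25 °C to find synthetic lethal compounds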
# TIM10 conf – confirmation of TIM10 yeast growth inhibitors | shares compounds with TIM10 inh | S. cerevisiae tim10 strain growth, BacTiter-Glo luminescence, 24 h | inhibition, % at 10 µM | 4,600 tested, 63% active;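 active = inhibition of yeast growth at or above a set limit in either of two replicates at 10 µM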; note: this counterscreen used the strain with wild-type TIM10
# tim23-1 conf – tim23-1 yeast growth inhibition, confirmed; shares compounds with tim23-1 inh; S. cerevisiae tim23-1 growth, BacTiter-Glo luminescence, 24 h; inhibition, % at 20 µM; 4,400 tested, 83% active;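 active = inhibition above about 39% in either of two replicate wells at 20 µM, limit read from the data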;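 note: temperature-sensitive tim23-1 mutant grown at 25 °C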
# Hits are given with their value; – = inactive; · = no result given. This is a sample that favours compounds with a hit; in the whole collection about 3.7% have one here.
SMILES,Rce1 inh,tim23-1 inh,PfHsp90 yeast 2,TIM10 inh,tim10-1 inh,tim10-1 confirm,TIM10 conf,tim23-1 conf
Cc1cc(C)cc(NC(=S)NCc2cccs2)c1,–,–,–,–,–,·,·,·
O=C(Cc1cccs1)Nc1nc(-c2ccc(F)cc2F)cs1,–,–,–,52.4,41.0,34.5,41.3,·
O=C(Nc1ccc(NC(=O)c2cccnc2Cl)cc1)c1cccc(Cl)c1,–,–,–,–,–,·,·,·
CCCC(=O)NC(Nc1cccc(C(F)(F)F)c1)C(Cl)(Cl)Cl (configuration not stated),–,–,–,–,–,·,·,·
Cc1ccc(CNC(=O)C2CCCN(S(=O)(=O)c3ccc(F)cc3)C2)cc1 (configuration not stated),–,–,–,–,–,·,·,·
CCN(CC)CCNc1c2c(c(C#N)c3nc4ccccc4n13)CCCC2,–,57,–,60,68,56,53,67
CC(=O)/C=C/c1ccc2ccccc2n1,–,71,–,59,65,65,60,82
COc1ccc(OC2CCN(S(=O)(=O)c3cccc(F)c3)CC2)cc1,–,–,–,–,–,·,·,·
COC(=O)N/N=C/c1cc([N+](=O)[O-])cc(Br)c1O,–,–,–,–,–,·,·,·
N/C(=N\OC(=O)CCC1CCCCC1)c1ccc([N+](=O)[O-])cc1,–,67,·,60,83,79,51,70
COc1ccccc1N(CC(=O)N1CCOCC1)S(C)(=O)=O,–,–,–,–,–,·,·,·
O=C(c1ccccc1)N1CCSC1=S,–,–,·,–,–,·,·,·
CNC(=S)Nc1cccc(Cl)c1C,–,–,–,–,–,·,·,·
CN1/C(=C/C2CC(=O)N(c3ccc([N+](=O)[O-])cc3)C2=O)C(C)(C)c2ccccc21 (configuration not stated),–,51,–,51,66,62,42,66
Cc1ccccc1NC(=O)/C(C#N)=C/c1ccccc1C(F)(F)F,–,56,–,56,58,56,–,58
CCN(CC(=O)Nc1cc(Cl)ccc1C)C(=O)CC1CCCC1,·,–,–,–,–,·,·,·
N#Cc1cc(S(=O)(=O)c2ccccc2)c(N)[nH]c1=O,–,–,·,–,–,·,·,·
CC1CCc2[nH]c3ccc(C(=O)O)cc3c2C1 (configuration not stated),–,–,–,–,–,·,·,·
CCN1/C(=C/c2ccc3cccc(C)c3[n+]2CC)Sc2ccccc21,–,68,–,77,64,74,79,72
COc1ccc(OC)c(NC(=O)C2CC(/C=C/c3ccccc3)=NO2)c1 (configuration not stated),–,–,–,–,–,·,·,·
O=C1CS(=O)(=O)N(Cc2ccccc2F)c2ccc(Br)cc21,·,72,–,–,41,47,·,61
C/C(=N\NC(=S)Nc1cc(S(=O)(=O)N2CCOCC2)ccc1Cl)c1ccccc1F,–,60.9,–,43.7,40.5,36.6,–,42.0
Cc1c(N=Cc2cc(Br)cc(Br)c2O)cccc1C(=O)O,–,83,102,42,59,50,–,90
CCCc1cc(=O)[nH]c(SCCCCN2C(=O)c3ccccc3C2=O)n1,–,–,–,–,–,·,·,·
Oc1c(C(c2cccs2)N2CCN(c3ccccc3)CC2)ccc2cccnc12 (configuration not stated),·,59,·,–,56,40,·,78
SMILES,Rce1 inh,tim23-1 inh,PfHsp90 yeast 2,TIM10 inh,tim10-1 inh,tim10-1 confirm,TIM10 conf,tim23-1 conf
O=C(Nc1cccc(-c2nnc(-c3ccccc3)o2)c1)C1CC1,–,60.0,–,–,41.4,–,·,75.5
Cc1cccc(CSc2cccc3cccnc23)c1,–,51,·,–,46,40,·,50
CNC(=S)Nc1ccc(C23CC4CC(CC(C4)C2)C3)cc1,–,63,–,50,62,48,39,79
O=C(CCN1CCCCO1)N1CCCC(Nc2cccc(F)c2)C1 (configuration not stated),–,–,–,–,–,·,·,·
COc1ccc(/C=C/C(=O)c2c(O)ccc3c(C)cc(=O)oc23)cc1,–,50,–,55,51,47,57,60
O=C(O)c1cccc(N/N=C/c2cc(Br)cc(Br)c2O)c1,–,78,110,–,49,42,·,74
Cc1cc(C)n2cc(CSc3ccc(Br)cc3)nc2n1,–,–,·,–,–,·,·,·
